# Test results reported in PubChem BioAssay AID720504 (National Center for Advancing Translational Sciences (NCATS), 2013).
# Hit rate of the full screen: of about 360,000 compounds, about 10,000 (2.8%) were called active. Roughly 4% stayed inconclusive and do not appear here. Shown is part of a subset that was picked to be rich in actives. Values without a mark were called inactive. The call rests on the fitted dose curve; in most records, active means well fitted inhibition curve with a large enough effect; inconclusive means small, poorly fitted or top-dose-only effect; inactive means flat fitted curve, though single readings scatter.
# Molecular target: Serine/threonine-protein kinase PLK1 (Homo sapiens) (UniProt P53350)
# Sequence (P53350 whole entry, looked up, the tested form may be a part): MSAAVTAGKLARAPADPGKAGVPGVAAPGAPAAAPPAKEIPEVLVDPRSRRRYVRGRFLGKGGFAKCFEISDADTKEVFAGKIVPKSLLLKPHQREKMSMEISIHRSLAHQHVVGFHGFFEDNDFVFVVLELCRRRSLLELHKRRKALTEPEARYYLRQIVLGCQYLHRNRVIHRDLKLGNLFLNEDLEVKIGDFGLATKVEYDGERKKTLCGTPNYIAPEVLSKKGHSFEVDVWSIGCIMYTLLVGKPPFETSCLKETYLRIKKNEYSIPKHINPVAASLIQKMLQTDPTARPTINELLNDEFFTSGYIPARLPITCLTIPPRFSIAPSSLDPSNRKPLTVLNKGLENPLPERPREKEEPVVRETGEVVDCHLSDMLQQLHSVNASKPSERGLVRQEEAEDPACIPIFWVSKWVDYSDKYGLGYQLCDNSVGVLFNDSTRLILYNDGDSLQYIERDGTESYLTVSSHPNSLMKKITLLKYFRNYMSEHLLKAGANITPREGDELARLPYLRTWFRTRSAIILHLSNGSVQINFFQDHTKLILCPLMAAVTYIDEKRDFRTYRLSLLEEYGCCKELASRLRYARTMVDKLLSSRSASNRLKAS
# Assay: qHTS for Inhibitors of PLK1-PDB (polo-like kinase 1 - polo-box domain): Primary Screen; further: nearly all actives have a fitted effect of over 65% in size; on max response, negative = inhibition: series mostly up to about 57 µM
# Details: Plk1 PBD binding of FITC phosphopeptide, fluorescence polarization
# On the % scale 0 is the no-effect control and ±100 the full control effect; potency means the concentration at half of the fitted maximal effect.
SMILES,"max response, negative = inhibition [%]",Potency
CS(=O)(=O)N1CCCCC1c1cc(C(=O)NCc2ccccc2)no1 (stereo not drawn),-4.51,–
CCOC1=C2[C@H]([C@H]3C(=O)N(c4ccccc4)C(=O)[C@H]3C1)[C@@H](c1ccccc1)N(S(=O)(=O)c1ccc(C)cc1)[C@H]2c1ccccc1,1.42,–
Cc1cccc(C)c1NC(=O)CNC(=O)c1ccc(N2CCOCC2)c([N+](=O)[O-])c1,-13.7,–
CC1(C(=O)Nc2ccc3c(c2)OCCO3)CSCC(=O)N1CCOc1ccccc1 (stereo not drawn),0.116,–
CN1C(=O)C(CC(=O)Nc2ccccc2)S/C1=N/c1nccs1 (stereo not drawn),–,26.7 µM (active)
CCC(C)(C)NC(=O)C(c1cccc(OC)c1OC)N(CC(C)C)C(=O)CCC(=O)Nc1cc(C)on1 (stereo not drawn),–,10.6 µM (active)
Nc1cccc(-c2cncc(N3CCN(Cc4ccccn4)CC3)n2)c1,-6.49,–
Cc1ccc(-c2nc3ccc(Cl)cn3c2Cc2ccccc2)cc1,-1.46,–
COc1ccc(CNC(=O)CCn2cccc2)cc1,1.6,–
O=C(Nc1ccc(Cl)cn1)c1ccccc1-c1ccccc1,-6.02,–
O=Nc1c(O)cc(O)c2ccccc12,-5.49,–
Cc1ccccc1Cn1c(C)c(C(=O)NCc2cccc(C(F)(F)F)c2)sc1=O,-4.46,–
CC1(C(=O)NCc2ccc(F)c(F)c2)Cc2c(-c3ccc4c(c3)OCO4)ccnc2O1 (stereo not drawn),5.1,–
CCCCCCCCN1C(=O)[C@H](CC(=O)NCc2cccc3ccccc23)C[C@@]2(C(=O)OC)CCCCC=C12,-2.64,–
COc1ccc(C(C[N+](=O)[O-])n2nc(C)cc2C)cc1 (stereo not drawn),–,26.7 µM (active)
CCOC(=O)c1c(-n2cnnn2)sc(C)c1C,–,26.7 µM (active)
Cc1cc2nc3c(=O)n(Cc4ccccc4)c(=O)[nH]c3nc2cc1N,–,3.36 µM (active)
CCCn1cc(S(=O)(=O)c2ccc(C)cc2)c(=O)c2cc(OCC)ccc21,-12.4,–
O=C(COC(=O)c1ccc(S(=O)(=O)N2CCCCCC2)cc1)Nc1ccccc1C(F)(F)F,-1.71,–
O=c1oc2cc(O)ccc2cc1-c1ccc(F)cc1,–,3.36 µM (active)

SMILES,"max response, negative = inhibition [%]",Potency
CCOC(=O)C1(C)CCCN(C(=O)c2cccc(Cl)c2)C1 (stereo not drawn),-9.97,–
Nc1cc(=O)n(Cc2ccccc2)c(=O)n1Cc1ccccc1,-11.9,–
COc1ccc(OCC(=O)NNC(=O)C2CCC2)cc1,3.29,–
O=c1ccc2c(-c3ccccc3S(=O)(=O)O)c3ccc(O)c(O)c3oc-2c1O,–,7.52 µM (active)
COc1ccc(NC(=O)C2(C)Cc3c(-c4ccc(C(N)=O)cc4)ccnc3O2)cc1 (stereo not drawn),-13.3,–
Cc1ccc(-c2nc3c(Cl)cc(C(F)(F)F)cn3c2Cc2cccc(Cl)c2)cc1,4.46,–
CCC(CC)C(C(=O)NC1CCCC1)N1CCN(c2cc(C)nc3ccccc23)CC1 (stereo not drawn),-1.11,–
CCCCn1nnnc1C(c1ccccc1)N1CCN(c2ccccc2OC)CC1 (stereo not drawn),-14.9,–
CCc1ccccc1NC(=O)CN(C)S(=O)(=O)c1ccc2c(c1)c(=O)n(C)c(=O)n2C,-2.91,–
Cc1cc(C(F)(F)F)nc(SCC(=O)Nc2nccs2)n1,-4.23,–
CCOC(=O)[C@]12CCCC=C1N(Cc1ccc3c(c1)OCO3)C(=O)[C@H](CC(=O)N1CCN(C(=O)c3ccco3)CC1)C2,-17.4,–
CCCCN(C=O)c1c(CC)nc2c(OCc3ccccc3C(=O)OC)cccn12,-4.2,–
O=C(Oc1ccc(F)cc1)N1CCOCC1,-11.5,–
COC(=O)C(Cc1c[nH]c2ccccc12)NC(=O)CCNC(=O)c1ccco1 (stereo not drawn),3.99,–
CC1(Cc2ccccc2C#N)C(=O)Nc2ccc(-c3ccc4[nH]ccc4c3)cc21 (stereo not drawn),2.71,–
CC1CCCC(NC(=O)COC(=O)c2ccccc2C(=O)N(C)C2CCCCC2)C1C (stereo not drawn),-13.1,–
COc1ccc(N2CCN(C(=S)Nc3ccc(S(N)(=O)=O)cc3)CC2)cc1,–,13.4 µM (active)
O=C(Nc1ccc(Cl)cc1)c1csc([C@H]2C[C@H](O)[C@@H](CO)O2)n1,-10.3,–
O=C(COc1ccc(S(=O)(=O)N2CCCC2)cc1[N+](=O)[O-])N1CCCCC1,0.94,–
CCOC(=O)c1ccc(NC(=O)C2CC(=O)N(c3ccc4c(c3)OCCO4)C2)cc1 (stereo not drawn),-3.19,–

SMILES,"max response, negative = inhibition [%]",Potency
CC(C)(C)NC(=O)C(CCc1ccccc1)n1c(=O)c(-c2ccccc2)nc2ccccc21 (stereo not drawn),-22.7,–
CCOc1ccc(OCC)c(NC(=O)CN(C)S(=O)(=O)c2cccc3nsnc23)c1,–,29.9 µM (active)
c1ccc2sc(NN=C3CCCC3)nc2c1,–,26.7 µM (active)
NC(=O)C1(N2CCCC2)CCN(Cc2ccccc2)CC1,-7.37,–
CCCn1c(=O)c(C(=O)Nc2cc(C)ccn2)c(O)c2ccccc21,-9.12,–
CC12CN(Cc3ccccc3)CC(C)(CN(Cc3ccccc3)C1)C2=NO,–,5.32 µM (active)
O=C(c1cccs1)N1CCN(Cc2ccc3c(c2)OCO3)CC1,-0.579,–
O=c1[nH]c(SCc2cccc(F)c2)nc2ccccc12,-13.9,–
O=C(Nc1ccccc1)c1cc2ccccc2[nH]1,0,–
CCOC(=O)[C@]12CCC=C1N(Cc1ccco1)C(=O)[C@H](CC(=O)NCc1cccc(C(F)(F)F)c1)C2,-26,–
Cc1cc(Br)ccc1NC(=O)CCCOc1cc(=O)n(C)c2ccccc12,-7.55,–
Cc1ccc(NC(=O)[C@H](Cc2ccccc2)NC(=O)CC[C@H]2O[C@@H](n3ccc(=O)[nH]c3=O)[C@H](O)[C@@H]2O)cc1C,-5.11,–
CC1(c2cccc(Br)c2)NC(=O)N(CC(=O)NCCC2=CCCCC2)C1=O (stereo not drawn),-9.46,–
CN(C)c1ccc(C(=S)N2CCN(C(=S)Nc3ccc(Cl)cc3)CC2)cc1,–,6.7 µM (active)
CCc1c(-c2ccc(F)cc2)ncn1Cc1cccc(-c2ccccc2)c1,-16,–
COc1ccc(C(=O)NCC[N+](C)(C)C)cc1,1.35,–
COc1ccc(S(=O)(=O)N2CCC(C(=O)NCCC(=O)Nc3ccccc3OC)CC2)cc1,2.5,–
COC(=O)CNC(=O)c1ccc(OC2CCN(C(=O)C3CC3)CC2)cc1,-1.29,–
